Structures are written as SMILES. Active and inactive are the calls of the source. Unless noted, no rule for the calls is given here.

Assay [1] is described as follows: anti-His antibody binders, primary screen, artefact control for SMM control protein annotation, biochemical, small-molecule microarray, 635 nm fluorescence (AID 1128).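 Also: score merges feature fluorescence with signal-to-noise for each printed compound spot.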 Conditions: anti-His Alexa647 antibody binding, higher = more signal.
For assay [2], the system named is Human papillomavirus type 1a E7 protein (residues 1-88). Put plainly: HPV1a E7 small-molecule binders, primary screen, biochemical, small-molecule microarray, residues 1-88, 635 nm (AID 1129). Conditions: small-molecule microarray binding, fluorescence 635 nm; higher = more signal.
Assay [3] has as its target Focal adhesion kinase 1 (Homo sapiens) (UniProt Q05397). Put plainly: small-molecule microarray binders of FAK, primary screen, biochemical, 635/667 nm fluorescence, BSA, DTT (AID 1130).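 Also: composite of spot emission at 667 nm and signal to noise over triplicate slides.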 Conditions: PTK2 binding, 635 nm fluorescence, higher = more signal.
Assay [4] has as its system Fibrinogen (Alexa647-labelled). The assay can be described thus: fibrinogen binders on compound microarrays, profiling panel, artefact control for SMM control-protein annotation, biochemical, small-molecule microarray, 635/667 nm fluorescence (AID 1131).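 Also: z-score merges 667 nm fluorescence with per-spot signal-to-noise over triplicate slides.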 Conditions: fibrinogen-A647 binding fluorescence, higher = more signal.
Assay [5] concerns the target Follistatin (Homo sapiens) (UniProt P19883). Put plainly: follistatin binders on small-molecule microarrays, primary screen, biochemical, small-molecule microarray, 635/667 nm fluorescence (AID 1132). Conditions: FST binding, 635 nm fluorescence, higher = more signal.
The target in assay [6] is Fibroblast growth factor 2 (Homo sapiens) (UniProt P09038). The assay can be described thus: FGF2 binders on small-molecule microarrays, primary screen, biochemical, small-molecule microarray, 635/667 nm fluorescence (AID 1133). Conditions: small-molecule microarray binding, FGF2, fluorescence 635/667; higher = more signal.
Sequence of Fibroblast growth factor 2 (Homo sapiens) (P09038 whole entry, looked up): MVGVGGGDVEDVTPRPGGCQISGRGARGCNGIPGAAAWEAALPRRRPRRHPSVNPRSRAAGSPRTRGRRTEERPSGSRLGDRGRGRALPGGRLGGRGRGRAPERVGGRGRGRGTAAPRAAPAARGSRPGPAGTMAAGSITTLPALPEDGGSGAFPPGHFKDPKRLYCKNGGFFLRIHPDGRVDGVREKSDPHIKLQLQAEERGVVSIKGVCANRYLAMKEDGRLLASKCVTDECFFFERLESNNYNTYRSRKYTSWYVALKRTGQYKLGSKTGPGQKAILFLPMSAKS
A short description of assay [7]: mitochondrial membrane potential change in A549 cells, profiling panel, cell-based, JC-1 fluorescence, basal, 24 h, 100 nL (AID 1138).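 Also: A549 lung adenocarcinoma cells under basal conditions with no added stimulus; test concentration not given here.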 The conditions noted are these: higher = more signal.
The next assay concerns Lefty1. Put plainly: Lefty1 binders on small-molecule microarrays, primary screen, biochemical, small-molecule microarray, 635/667 nm fluorescence (AID 1139). The conditions noted are these: small-molecule microarray binding, fluorescence 635/667; higher = more signal.
In assay [8] the test system is wheat germ agglutinin (Triticum aestivum), Alexa647-labelled. The assay can be described thus: wheat germ agglutinin binders on compound microarrays, profiling panel, artefact control for SMM control-protein annotation, biochemical, small-molecule microarray, 635/667 nm fluorescence (AID 1140).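 Also: score merges 667 nm feature emission with signal to noise over triplicate slides.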 The conditions noted are these: WGA-A647 binding, 635 nm fluorescence, higher = more signal.

Assay [9] addresses Luciferin 4-monooxygenase (Photinus pyralis) (UniProt P08659). Put plainly: firefly luciferase enzyme inhibitors, primary screen, biochemical, luminescence, purified enzyme, 2006 set (AID 1141).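 Also: cell-free assay with purified firefly luciferase at 100 ng per well in PBS; test concentration not given here.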 The conditions noted are these: SteadyGlo luminescence, 30 min, higher = more signal, called active from +8 up or from −8 down.
Assay [10] deals with Wnt5a (protein binding on small-molecule microarray). The assay can be described thus: Wnt5a binders on small-molecule microarray, primary screen, biophysical, 635/667 nm fluorescence (AID 1142).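 Also: fluorescence read at 667 nm with signal to noise per printed feature.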 The conditions noted are these: 635 nm fluorescence, higher = more signal.
Assay [11] can be described thus: cell viability in Huh7 cells, primary screen, cytotoxicity control for HCV replication inhibitor project, CellTiter-Glo luminescence, basal, 48 h (AID 1143).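 Also: Huh7 hepatoma cells carrying a hepatitis C replication reporter with no stimulus; test concentration not given here.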 The conditions noted are these: Huh7 HCV replicon, higher = more signal, called active from +8 up or from −8 down.
The nature of assay [12]: P. aeruginosa biofilm formation inhibitors, primary screen, PAO1 strain, BacTiter-Glo luminescence, LB-PBS (AID 1144). Conditions: 12 h, higher = more signal.
Assay [13] can be described thus: CREB reporter modulators without forskolin, primary screen, cell-based, PC12, CRE-LacZ reporter, unstimulated (AID 1145). Conditions: no forskolin, luminescence, 4.5 h, higher = more signal, called active from +8 up or from −8 down.
Assay [14] in a line: CREB reporter modulators under forskolin, primary screen, cell-based, PC12, CRE-LacZ reporter, forskolin-stimulated (AID 1146).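 Also: PC12 cells with 6xCRE LacZ reporter stimulated by forskolin 10 µM; beta-galactosidase reporter signal reflecting CREB driven transcription.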 Conditions: luminescence, 4.5 h, higher = more signal, called active from +8 up or from −8 down.
The target of assay [15] is Streptavidin (Streptomyces avidinii) (UniProt P22629). Put plainly: streptavidin binders on small-molecule microarray, primary screen, artefact control for SMM compound annotation, biophysical, 635/667 nm fluorescence (AID 1147).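 Also: signal reflects streptavidin binding to arrayed compounds as a control protein.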 The conditions noted are these: streptavidin binding, higher = more signal.
Sequence of Streptavidin (Streptomyces avidinii) (P22629 whole entry, looked up): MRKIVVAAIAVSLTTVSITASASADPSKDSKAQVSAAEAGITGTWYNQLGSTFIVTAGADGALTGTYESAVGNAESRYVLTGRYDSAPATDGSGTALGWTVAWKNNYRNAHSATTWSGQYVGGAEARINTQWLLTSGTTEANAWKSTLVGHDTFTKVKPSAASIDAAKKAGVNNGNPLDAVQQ
A short description of assay [16]: small-molecule binders of probe aInhba, primary screen, biochemical, small-molecule microarray, 635/667 nm fluorescence (AID 1148).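 Also: score merges 667nm spot fluorescence with signal-to-noise for antibody binding to printed compounds.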 The conditions noted are these: higher = more signal.
Assay [17] has as its target Torsin-1A (Homo sapiens) (UniProt O14656). The assay can be described thus: torsin A binders from cell lysate, primary screen, small-molecule microarray, wild-type, 635/667 nm (AID 1149). The conditions noted are these: COS7 hTOR1A-WT lysate, 635 nm fluorescence, higher = more signal.
Assay [18] has the same target. The assay can be described thus: small-molecule binders of mutant TOR1A in lysate, primary screen, cell lysate, small-molecule microarray, COS7 lysate, 635/667 nm fluorescence (AID 1150).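 Also: score pools 667 nm emission and signal to noise measuring lysate protein binding.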 The conditions noted are these: COS7 hTOR1A mutant lysate, 635 nm fluorescence, higher = more signal.
Assay [19] relates to Sonic hedgehog protein (Shh). The assay can be described thus: small-molecule binders of Shh protein, primary screen, biochemical, small-molecule microarray, 635/667 nm fluorescence (AID 1151).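 Also: Shh protein binding to compounds spotted on small-molecule microarray slides; score combines spot fluorescence intensity with signal-to-noise across triplicate slides.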 The conditions noted are these: small-molecule microarray binding, 635 nm fluorescence; higher = more signal.

Sequence of Focal adhesion kinase 1 (Homo sapiens) (Q05397 whole entry, looked up): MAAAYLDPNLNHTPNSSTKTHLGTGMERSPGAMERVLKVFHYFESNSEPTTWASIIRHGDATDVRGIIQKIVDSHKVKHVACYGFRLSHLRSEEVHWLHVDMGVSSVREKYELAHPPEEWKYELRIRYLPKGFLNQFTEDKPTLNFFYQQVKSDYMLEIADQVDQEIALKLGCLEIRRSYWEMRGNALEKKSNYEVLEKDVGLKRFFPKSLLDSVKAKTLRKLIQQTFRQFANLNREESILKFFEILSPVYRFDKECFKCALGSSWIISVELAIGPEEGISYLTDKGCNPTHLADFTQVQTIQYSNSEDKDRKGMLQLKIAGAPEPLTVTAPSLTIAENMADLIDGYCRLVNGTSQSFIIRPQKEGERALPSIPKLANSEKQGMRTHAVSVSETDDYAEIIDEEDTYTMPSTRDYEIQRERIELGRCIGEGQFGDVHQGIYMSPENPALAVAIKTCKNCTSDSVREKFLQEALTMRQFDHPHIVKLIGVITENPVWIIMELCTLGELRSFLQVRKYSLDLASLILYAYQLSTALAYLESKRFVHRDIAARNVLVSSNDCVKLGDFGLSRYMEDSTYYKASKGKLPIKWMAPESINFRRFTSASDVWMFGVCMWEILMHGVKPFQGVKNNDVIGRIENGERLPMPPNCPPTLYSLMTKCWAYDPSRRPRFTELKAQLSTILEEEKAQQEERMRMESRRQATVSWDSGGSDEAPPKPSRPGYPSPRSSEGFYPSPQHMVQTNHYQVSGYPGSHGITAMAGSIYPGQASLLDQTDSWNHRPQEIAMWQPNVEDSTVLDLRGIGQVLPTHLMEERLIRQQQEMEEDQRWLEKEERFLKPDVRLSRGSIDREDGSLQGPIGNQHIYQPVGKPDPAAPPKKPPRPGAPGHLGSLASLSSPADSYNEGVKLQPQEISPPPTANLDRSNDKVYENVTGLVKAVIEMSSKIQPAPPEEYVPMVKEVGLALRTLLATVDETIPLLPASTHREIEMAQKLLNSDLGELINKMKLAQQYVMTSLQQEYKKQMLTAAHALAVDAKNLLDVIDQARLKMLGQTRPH
Sequence of Luciferin 4-monooxygenase (Photinus pyralis) (P08659 whole entry, looked up): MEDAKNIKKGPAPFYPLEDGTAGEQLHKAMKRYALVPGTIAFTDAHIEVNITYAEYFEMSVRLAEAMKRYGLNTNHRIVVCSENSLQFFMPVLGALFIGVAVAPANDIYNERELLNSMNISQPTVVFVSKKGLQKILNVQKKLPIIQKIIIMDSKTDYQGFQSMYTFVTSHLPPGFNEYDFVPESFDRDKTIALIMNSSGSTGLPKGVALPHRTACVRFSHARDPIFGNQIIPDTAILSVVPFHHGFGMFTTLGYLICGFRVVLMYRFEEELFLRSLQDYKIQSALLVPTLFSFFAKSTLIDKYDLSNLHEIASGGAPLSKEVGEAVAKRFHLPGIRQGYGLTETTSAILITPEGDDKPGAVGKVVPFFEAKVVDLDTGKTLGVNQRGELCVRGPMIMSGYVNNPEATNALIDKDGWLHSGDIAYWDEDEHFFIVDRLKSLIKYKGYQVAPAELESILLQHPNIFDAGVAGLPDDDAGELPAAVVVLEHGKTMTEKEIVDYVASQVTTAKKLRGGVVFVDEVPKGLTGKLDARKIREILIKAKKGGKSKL
Sequence of Follistatin (Homo sapiens) (P19883 whole entry, looked up): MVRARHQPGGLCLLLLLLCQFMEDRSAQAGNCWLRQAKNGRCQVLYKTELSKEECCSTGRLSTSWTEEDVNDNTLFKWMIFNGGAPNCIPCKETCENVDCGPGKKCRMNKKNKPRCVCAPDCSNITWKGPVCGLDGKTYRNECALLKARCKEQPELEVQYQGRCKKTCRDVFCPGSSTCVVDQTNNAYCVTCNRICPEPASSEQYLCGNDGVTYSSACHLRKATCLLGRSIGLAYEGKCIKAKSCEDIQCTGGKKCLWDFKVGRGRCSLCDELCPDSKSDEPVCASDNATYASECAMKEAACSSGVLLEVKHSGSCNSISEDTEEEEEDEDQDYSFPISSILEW
Sequence of Torsin-1A (Homo sapiens) (O14656 whole entry, looked up): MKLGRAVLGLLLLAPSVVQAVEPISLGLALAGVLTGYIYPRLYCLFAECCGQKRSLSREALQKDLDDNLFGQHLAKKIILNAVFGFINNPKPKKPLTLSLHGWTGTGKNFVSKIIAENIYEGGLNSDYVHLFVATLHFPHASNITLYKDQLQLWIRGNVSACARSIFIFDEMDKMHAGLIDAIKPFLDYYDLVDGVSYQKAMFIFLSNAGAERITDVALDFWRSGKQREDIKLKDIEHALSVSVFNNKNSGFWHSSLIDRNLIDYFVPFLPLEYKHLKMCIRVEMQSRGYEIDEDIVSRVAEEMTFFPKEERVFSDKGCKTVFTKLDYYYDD

Take `C#CCN(C/C=C/c1ccccc1)[C@H](CO[Si](C)(C)C(C)(C)C)c1ccccc1`: the composite z-score in assay [1] was 0.953; in assay [2] it was -0.786; in assay [3], 0.329; in assay [4], -0.759; in [5], -0.0993; in [6], -0.187. The composite z-score was 0.178 with Lefty1; -0.0631 in assay [8]; -0.276 in assay [10]; -0.531 in assay [15]; -0.0719 in assay [16]; -0.805 with Torsin-1A (Homo sapiens) [17]. Further, the composite z-score in the assay with Torsin-1A (Homo sapiens) [18] was -0.239; in [19] it was 0.0896. The z-score in assay [7] is -2.21; in [9], 0.43 (inactive); in assay [11] it was -0.832 (inactive); in assay [12], 0.221 (inactive); in [13], -0.0487 (inactive); in assay [14], -0.626 (inactive).

For `COc1ccc(CCNC(=O)[C@@H]2c3ccccc3C(=O)N(CC34CC5CC(CC(C5)C3)C4)[C@H]2c2ccc(CO)cc2)cc1`, the composite z-score in assay [1] turned out to be 1.3; in assay [2] it was 1.15; in assay [3], 0.548; in assay [4] it was 0.61; in assay [5] it was 1.07; in [6], 1.47. Further, the composite z-score was 0.867 in the assay with Lefty1; 0.965 in assay [8]; 0.788 in assay [10]; 0.4 in assay [15]; -0.0006 in [16]; 0.713 with Torsin-1A (Homo sapiens) [17]. Also, the results for the composite z-score (in the assay with Torsin-1A (Homo sapiens) [18]; in assay [19]) were 0.801 and 1.4, respectively. Besides, the z-score is 0.125 in [7]; 1.36 (inactive) in assay [9]; -3.34 (inactive) in assay [11]; -2.65 (inactive) in [12]; 0.441 (inactive) in [13]; -0.887 (inactive) in assay [14].

On to `C=CCC(OC(C)=O)[C@@H]1[C@@H](N(Cc2ccc(-c3cccc(C(F)(F)F)c3)o2)C(=O)Cc2ccc(F)cc2)c2cc(OCCCO)ccc2N1C(=O)c1ccc2ccccc2c1` (stereo not given in full), for which the composite z-score was -0.118 in assay [1]; -0.783 in [2]; -0.192 in assay [3]; -1.67 in [4]; 0.426 in [5]; -0.451 in assay [6]. For the same compound, the composite z-score is 0.479 in the assay on Lefty1; -0.486 in assay [8]; -0.314 in assay [10]; -0.488 in [15]; -0.2 in assay [16]; -0.954 with Torsin-1A (Homo sapiens) [17]. In addition, the composite z-score was -0.244 in the assay with Torsin-1A (Homo sapiens) [18] and 0.718 in [19]. The z-score is 0.637 in assay [7]; 0.354 (inactive) in assay [9]; -0.376 (inactive) in assay [11]; -0.25 (inactive) in [12]; 0.279 (inactive) in [13]; 0.914 (inactive) in assay [14].

Turning to `COC(=O)[C@@]1(CCC(=O)OC(C)(C)C)N=C(c2ccc(OCCCO)cc2)O[C@H]1c1ccccc1CN=[N+]=[N-]`, the composite z-score is 0.656 in assay [1]; 0.0163 in assay [2]; -0.0599 in assay [3]; 0.0201 in [4]; 0.663 in assay [5]; 0.442 in assay [6]. The composite z-score in the assay on Lefty1 was -0.756; in [8] it was 0.249; in [10], 0.113; in assay [15], -0.139; in assay [16] it was 0.241; with Torsin-1A (Homo sapiens) [17], -0.193. For the same compound, the composite z-score amounted to 0.261 with Torsin-1A (Homo sapiens) [18] and 0.339 in assay [19]. Moreover, the z-score in assay [7] is 0.895; in [9], -0.488 (inactive); in [11], -2.35 (inactive); in assay [12] it was -0.0281 (inactive); in assay [13], 1.94 (inactive); in assay [14] it was -1.55 (inactive).

Take `COCCOC(=O)N1C(=O)[C@@]2(c3cc(C#Cc4ccc(OC)cc4)ccc31)[C@H](C(=O)Nc1nc3ccccc3s1)[C@H]1C(=O)O[C@H](c3ccccc3)[C@H](c3ccccc3)N1[C@@H]2c1ccccc1OCCO`: the composite z-score turned out to be 0.484 in assay [1]; 1.05 in assay [2]; 0.0699 in assay [3]; 0.922 in [4]; 1.32 in assay [5]; 1.04 in [6]. The composite z-score is 0.973 in the assay on Lefty1; 0.883 in assay [8]; 0.0516 in assay [10]; 0.299 in [15]; -0.0566 in [16]; 0.245 in the assay with Torsin-1A (Homo sapiens) [17]. The composite z-score with Torsin-1A (Homo sapiens) [18] was 0.243; in assay [19] it was 1.34. Besides, the z-score in [7] was -1.75; in assay [9], -1.76 (inactive); in assay [11] it was -4.28 (inactive); in [12] it was -1.6 (inactive); in [13] it was -1.7 (inactive); in assay [14], -1.44 (inactive).

(Values after PubChem BioAssay.)
